Compound activity deposited in PubChem by Broad Institute.
Hits are enriched below; roughly 2.2% of the tested compounds scored in any of these assays.
LGR2 antag – inhibitors of bursicon-induced Drosophila LGR2 receptor cAMP signaling | inhibition, % at 9.99 µM | HEK293 LGR2, CRE-luciferase, bursicon-stimulated, 4 h | 0.35% of 380,000 active;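 active = drop in luminescence signal, shown as inhibition above about 50% in the replicate tests, limit read from the data, passing the limit was not always enough; inconclusive = probably only some replicates passing the limit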;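 also: agonist challenge used bursicon conditioned medium at about half maximal strength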
EBV LMP1 NFkB – reduces LMP1-driven NF-kappaB luciferase signal. LMP1-induced NF-kappaB luciferase reporter cells, luminescence. inhibition, % at 12.5 µM. 0.69% of 350,000 active. AID 504558; in the data active = inhibition above about 41%; inconclusive = no clear call, values can overlap the other calls;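 also: 0% = neutral control wells and 100% = reference inhibitor control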
TRPM1 prom inh – reduces MITF-dependent TRPM1 promoter luciferase signal; inhibition, % at 12.5 µM; 0.83% of 330,000 active; AID 488899; SK-MEL-5 TRPM1 promoter luciferase, 24 h;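 active = mean inhibition across replicates of 60% or more, whatever share of single replicates reaches that level; inconclusive = some that reach 60%, reason not given; inactive = mean inhibition across replicates below 60%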
PGC1a acetyl inh – modulators of PGC1a acetylation; 0.17% of 350,000 active; AID 651687; inhibition, % at 15.6 µM; U2OS PGC1a acetylation, AlphaScreen anti-acetyl-lysine; with virally co-expressed GCN5 acetyltransferase;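 active = every replicate shows inhibition of at least 40%; inconclusive = mean inhibition at least 40% but some replicate below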;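 also: 0% = neutral control wells and 100% = positive control wells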
PAX8 inh HTS – inhibitors of PAX8 transcriptional activity in RMG-I cells. AID 652154. RMG-I TPO-luciferase reporter, SteadyGlo, 24 h. 1.2% of 360,000 active. inhibition, % at 12.6 µM;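 active = mean replicate inhibition at least 60% with every replicate also reaching 60%; inconclusive = only one of the two criteria is met; inactive = mean below 60% and not all replicates reaching 60%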;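 also: luciferase light reporting Pax8 driven TPO promoter activity; plate controls were median of neutral control wells for no effect and mitoxantrone controls for full effect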
EWS-Fli block – inhibitors of EWS/Fli oncoprotein transcriptional activity; A673 NR0B1-luciferase reporter, viability-normalised; inhibition, % at 12.6 µM; 0.67% of 350,000 active;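 active = mean inhibition of at least 50% after viability correction, with every replicate also passing that limit; inconclusive = mean reaches 50% but only one of two replicates passes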;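 also: firefly luciferase signal divided by Alamar Blue viability fluorescence both relative to DMSO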
Starred values were filed as active, the others as inactive; ? = inconclusive; nt = no result shown; ! = a repeat was not active.

SMILES	LGR2 antag	EBV LMP1 NFkB	TRPM1 prom inh	PGC1a acetyl inh	PAX8 inh HTS	EWS-Fli block
Cn1c(N)c(C(=O)COC(=O)c2cc(S(=O)(=O)N3CCOCC3)ccc2F)c(=O)n(C)c1=O	-8	0	82*	-18	7	67*
O=C(NCCC1CCCCN1S(=O)(=O)c1ccccc1)C(=O)NCc1cccnc1 (configuration not stated)	-2	2	0	nt	27	4
O=C(COc1ccccc1C(=O)Nc1ccccc1)c1ccc(Br)cc1	8	4	-4	1	-1	1
FC(F)(F)c1cc(CCN2CCNC[C@@H]2Cc2ccccc2)cc(C(F)(F)F)c1	32	1	81*	nt	-10	8
CCc1csc(N2[C@H](C#N)[C@H](c3ccc(-c4ccc(F)cc4)cc3)[C@@H]2CO)n1	1	nt	nt	-4	5	8
CC1(C)CC(N2CCCC2)=CC(=[N+]2CCCCC2)C1	9	16	33	nt	38	12
Cn1nc(-c2ccc(N3CCOCC3)c(NS(=O)(=O)c3ccccc3)c2)c2ccccc2c1=O	37	61*	7	4	nt	9
COCCCNCC1C(Oc2ccc(Cl)cc2)C(=O)N1c1ccccc1C (configuration not stated)	-6	76*	1	nt	nt	nt
CCc1sc(C(=O)Nc2ncccc2O)cc1C	45	52*	6	nt	12	nt
CN(C)c1ccc(-c2ccnc3c2CC(C)(C(=O)NCc2cccs2)O3)cc1 (configuration not stated)	-4	nt	nt	nt	13	47
CC(=O)c1c(C)[nH]c(C(=O)Nc2nc(C)cs2)c1C	nt	71*	31	-3	58	74*
CCOC(=O)C1=Nc2cccc3c(O)ccc1c23	-10	nt	nt	nt	-17	3
Cc1noc(C)c1S(=O)(=O)N(C)C[C@@H]1Oc2ccc(NS(=O)(=O)c3ccccc3)cc2CC(=O)N([C@H](C)CO)C[C@@H]1C	-5	nt	nt	6	-10	-6
CC(C)NC(=O)Nc1ccc2c(c1)C(=O)N([C@H](C)CO)C[C@@H](C)[C@H](CN(C)S(=O)(=O)c1cccs1)OCCCC[C@H](C)O2	4	nt	nt	-5	6	-3
C[C@@H]1CN([C@@H](C)CO)C(=O)c2cc(C#Cc3cccc(F)c3)cnc2O[C@H]1CN(C)C(=O)C1CCC1	-1	nt	nt	-4	29	5
Cc1nnc(NC(=O)c2c(F)cccc2F)s1	0	53*	-11	4	-22	1
O=C(C1CCOCC1)N1CC(=O)N2[C@H](CO)[C@H](c3ccc(C#CC4CC4)cc3)[C@H]2C1	1	nt	nt	-5	-14	9
Cc1cccc(S(=O)(=O)N2[C@@H]3CNC[C@H]2C3c2ccc(-c3ccncc3)cc2)c1 (some centres not stated)	-9	nt	nt	7	-2	65*!
CCOC(=O)C1CCN(C(=O)CNC(=O)OC(C)(C)C)CC1	-3	43*	1	2	nt	nt
C[C@@H]1CN([C@H](C)CO)C(=O)c2cccc(NC(=O)C3CCOCC3)c2O[C@H]1CN(C)C(=O)NC1CCCCC1	-23	nt	nt	-1	-7	4
O=C(NC1Cc2ccccc2C1)[C@H]1[C@H](CO)[C@H]2Cn3c(cccc3=O)[C@H]2N1C(=O)c1ccccn1	8	nt	nt	nt	5	-3
CCOC(=O)C(=CNc1cc(C)nn1-c1ccc(Cl)cc1)C(=O)OCC	nt	12	39	nt	34	nt
C/C=C/c1ccc([C@H]2[C@@H](CO)N(C(=O)CC3CC3)C23CN(S(C)(=O)=O)C3)cc1	7	nt	nt	-1	-9	11
C[C@H](CO)N1C[C@H](C)[C@H](CN(C)C(=O)Nc2cccc3ccccc23)Oc2ccc(NC(=O)CCN3CCOCC3)cc2CC1=O	-18	nt	nt	-1	nt	9
Nc1ccc2nc(-c3ccc(Cl)cc3)[nH]c2c1	-76	2	-61	-15	80*	-57
Cn1c2c(c(=O)n(C)c1=O)C(C(F)(F)F)(C(F)(F)F)N=C(CCC1CCCCC1)N2	75*	19	5	nt	31	5
